# Source: PubChem BioAssay AID1159580 (chemical genetic matrix, 2015)
# “And” between values parts separate entries of the source, which are not always exact repeats. Identical values can stand only once. The campaign covered roughly 5,500 compounds. About 2,000 (36%) were called active. About 18% were inconclusive and are not listed. No stated cut-off is given here; in the data, active means normalized growth mostly below about 0.91 (no sharp cut-off); inconclusive means no clear call, values can overlap the other calls; inactive means mostly above about 0.92. This is one part of the list. A structure can be active in one record and inactive in another.
# Experiment: chemical genetic growth profiling, strain panel (AID 1159580);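 further: tested at 20 µM; growth read once vehicle control cultures reached saturation at 30 °C; 1 = growth at the plate median or of vehicle wells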
# Conditions: S. cerevisiae deletion strains, growth OD
compound,measurement,setting,value
CSc1ccc2c(c1)N(CCC1CCCCN1C)c1ccccc1S2 (stereo not given),normalized growth,"locus YAL013W, strain DEP1, stronger effect = lower value",0.161 (active) and 0.864 (active)
same,normalized growth,"locus YAL021C, strain ccr4, stronger effect = lower value",0.939 (inactive)
same,normalized growth,"locus YAL026C, strain drs2, stronger effect = lower value",0.23 (active)
same,normalized growth,"locus YAL030W, strain snc1, stronger effect = lower value",0.985 (inactive)
same,normalized growth,"locus YAL040C, strain CLN3, stronger effect = lower value",1.07 (inactive)
same,normalized growth,"locus YBL061C, strain skt5, stronger effect = lower value",0.963 (inactive)
same,normalized growth,"locus YBR009C, strain hhf1, stronger effect = lower value",0.877 (active)
same,normalized growth,"locus YBR021W, strain FUR4, stronger effect = lower value",0.195 (active)
same,normalized growth,"locus YBR023C, strain chs3, stronger effect = lower value",0.923 (inactive)
same,normalized growth,"locus YBR171W, strain sec66, stronger effect = lower value",1.03 (inactive)
same,normalized growth,"locus YBR229C, strain ROT2, stronger effect = lower value",0.451 (active)
same,normalized growth,"locus YBR231C, strain swc5, stronger effect = lower value",0.94 (inactive)
same,normalized growth,"locus YBR279W, strain paf1, stronger effect = lower value",0.924 (active)
same,normalized growth,"locus YCL011C, strain gbp2, stronger effect = lower value",0.94 (inactive)
same,normalized growth,"locus YCL016C, strain dcc1, stronger effect = lower value",0.951 (inactive)
same,normalized growth,"locus YCL029C, strain bik1, stronger effect = lower value",0.169 (active)
same,normalized growth,"locus YCL061C, strain MRC1 (second series), stronger effect = lower value",0.991 (inactive)
same,normalized growth,"locus YCL069W, strain vba3, stronger effect = lower value",1.01 (inactive)
same,normalized growth,"locus YCR088W, strain abp1, stronger effect = lower value",1.01 (inactive)
same,normalized growth,"locus YDL005C, strain med2, stronger effect = lower value",1.05 (inactive)
same,normalized growth,"locus YDL035C, strain GPR1, stronger effect = lower value",0.0738 (active)
same,normalized growth,"locus YDL040C, strain nat1, stronger effect = lower value",1.01 (inactive)
same,normalized growth,"locus YDL074C, strain BRE1, stronger effect = lower value",0.0864 (active)
same,normalized growth,"locus YDL101C, strain DUN1, stronger effect = lower value",0.0947 (active)
same,normalized growth,"locus YDL134C, strain PPH21, stronger effect = lower value",0.0681 (active)
same,normalized growth,"locus YDL185W, strain tfp1, stronger effect = lower value",1.01 (inactive)
same,normalized growth,"locus YDL192W, strain arf1, stronger effect = lower value",0.0652 (active)
same,normalized growth,"locus YDR001C, strain nth1, stronger effect = lower value",1.02 (inactive)
same,normalized growth,"locus YDR069C, strain doa4, stronger effect = lower value",0.891 (active)
same,normalized growth,"locus YDR101C, strain arx1, stronger effect = lower value",0.419 (active)
same,normalized growth,"locus YDR137W, strain rgp1, stronger effect = lower value",1.35 [resistant] (active)
same,normalized growth,"locus YDR150W, strain NUM1, stronger effect = lower value",0.972 (inactive)
same,normalized growth,"locus YDR159W, strain sac3, stronger effect = lower value",0.977 (inactive)
same,normalized growth,"locus YDR162C, strain NBP2, stronger effect = lower value",0.0524 (active)
same,normalized growth,"locus YDR195W, strain ref2",1.37 [resistant] (active)
same,normalized growth,"locus YDR297W, strain sur2, stronger effect = lower value",0.962 (inactive)
same,normalized growth,"locus YDR318W, strain mcm21, stronger effect = lower value",0.116 (active)
same,normalized growth,"locus YDR334W, strain swr1, stronger effect = lower value",1.04 (inactive)
same,normalized growth,"locus YDR335W, strain msn5, stronger effect = lower value",0.967 (inactive)
same,normalized growth,"locus YDR363W, strain ESC2, stronger effect = lower value",0.894 (inactive)
same,normalized growth,"locus YDR388W, stronger effect = lower value",0.0641 (active)
same,normalized growth,"locus YDR392W, strain spt3, stronger effect = lower value",1.12 (inactive)
same,normalized growth,"locus YDR502C, strain sam2, stronger effect = lower value",0.123 (active)
same,normalized growth,"locus YEL003W, strain gim4, stronger effect = lower value",0.971 (inactive)
same,normalized growth,"locus YEL037C, strain rad23, stronger effect = lower value",1.01 (inactive)
same,normalized growth,"locus YEL061C, strain CIN8 (second series), stronger effect = lower value",1.02 (inactive)
same,normalized growth,"locus YEL061C, strain CIN8, stronger effect = lower value",0.196 (active)
same,normalized growth,"locus YER002W, strain NOP16, stronger effect = lower value",1.01 (inactive)
same,normalized growth,"locus YER015W, strain faa2, stronger effect = lower value",0.842 (active)
same,normalized growth,"locus YER016W, strain bim1, stronger effect = lower value",0.992 (inactive)
same,normalized growth,"locus YER110C, stronger effect = lower value",0.916 (inactive)
same,normalized growth,"locus YER111C, strain swi4, stronger effect = lower value",1.01 (inactive)
same,normalized growth,"locus YER155C, strain BEM2 (second series), stronger effect = lower value",1.05 (inactive)
same,normalized growth,"locus YER155C, strain BEM2, stronger effect = lower value",0.789 (active)
same,normalized growth,"locus YER167W, strain BCK2, stronger effect = lower value",0.118 (active)
same,normalized growth,"locus YFR010W, strain ubp6, stronger effect = lower value",0.781 (active)
same,normalized growth,"locus YGL078C, strain dbp3, stronger effect = lower value",1.01 (inactive)
same,normalized growth,"locus YGL086W, strain mad1, stronger effect = lower value",0.0828 (active)
same,normalized growth,"locus YGL167C, strain pmr1, stronger effect = lower value",1.01 (inactive)
same,normalized growth,"locus YGL173C, strain kem1, stronger effect = lower value",0.966 (inactive)
same,normalized growth,"locus YGL227W, strain vid30, stronger effect = lower value",1.04 (inactive)
same,normalized growth,"locus YGL240W, strain doc1, stronger effect = lower value",0.955 (inactive)
same,normalized growth,"locus YGL248W, strain PDE1, stronger effect = lower value",0.0643 (active)
same,normalized growth,"locus YGL253W, strain hxk2, stronger effect = lower value",0.948 (inactive)
same,normalized growth,"locus YGR078C, strain PAC10, stronger effect = lower value",0.194 (active) and 1.01 (inactive)
same,normalized growth,"locus YGR135W, strain pre9, stronger effect = lower value",0.189 (active)
same,normalized growth,"locus YGR229C, strain SMI1, stronger effect = lower value",0.06 (active)
same,normalized growth,"locus YGR252W, strain gcn5, stronger effect = lower value",0.161 (active)
same,normalized growth,"locus YHR013C, strain ard1, stronger effect = lower value",1.01 (inactive)
same,normalized growth,"locus YHR027C, strain rpn1, stronger effect = lower value",0.844 (active)
same,normalized growth,"locus YHR030C, strain SLT2, stronger effect = lower value",0.0522 (active) and 0.997 (inactive)
same,normalized growth,"locus YHR079C, strain IRE1 (second series), stronger effect = lower value",0.374 (active)
same,normalized growth,"locus YHR079C, strain IRE1, stronger effect = lower value",0.979 (inactive)
same,normalized growth,"locus YHR094C, strain hxt1, stronger effect = lower value",0.304 (active)
same,normalized growth,"locus YHR129C, strain ARP1, stronger effect = lower value",0.0924 (active)
same,normalized growth,"locus YHR142W, strain chs7, stronger effect = lower value",0.962 (inactive)
same,normalized growth,"locus YHR200W, strain rpn10, stronger effect = lower value",0.26 (active)
same,normalized growth,"locus YIL066C, strain RNR3, stronger effect = lower value",0.0646 (active)
same,normalized growth,"locus YIL073C, strain SPO22, stronger effect = lower value",0.0996 (active)
same,normalized growth,"locus YIL125W, strain kgd1, stronger effect = lower value",1.01 (inactive)
same,normalized growth,"locus YIR030C, strain dcg1, stronger effect = lower value",0.227 (active)
same,normalized growth,"locus YJL092W, strain hpr5, stronger effect = lower value",0.994 (inactive)
same,normalized growth,"locus YJL095W, strain BCK1 (second series), stronger effect = lower value",0.894 (active)
same,normalized growth,"locus YJL095W, strain BCK1, stronger effect = lower value",0.0681 (active) and 0.997 (inactive)
same,normalized growth,"locus YJL115W, strain asf1, stronger effect = lower value",1.01 (inactive)
same,normalized growth,"locus YJL129C, strain trk1, stronger effect = lower value",1.07 (inactive)
same,normalized growth,"locus YJL134W, strain LCB3, stronger effect = lower value",0.9 (active)
same,normalized growth,"locus YJL154C, strain vps35, stronger effect = lower value",1.03 (inactive)
same,normalized growth,"locus YJL164C, strain tpk1, stronger effect = lower value",0.977 (inactive)
same,normalized growth,"locus YJL166W, strain qcr8, stronger effect = lower value",0.97 (inactive)
same,normalized growth,"locus YJL168C, strain set2, stronger effect = lower value",0.098 (active)
same,normalized growth,"locus YJL187C, strain SWE1 (second series), stronger effect = lower value",0.0709 (active)
same,normalized growth,"locus YJL187C, strain SWE1, stronger effect = lower value",0.939 (inactive)
same,normalized growth,"locus YJR043C, strain POL32, stronger effect = lower value",0.0862 (active)
same,normalized growth,"locus YJR066W, strain TOR1, stronger effect = lower value",0.937 (inactive)
